# According to PubChem BioAssay AID743330 (NMMLSC, 2014):
# Activity calls are given as the source filed them. How the calls were made is not given here.
# System: Cdc42
# Test: fluorescent GTP concentration effect on GTPase potency – biochemical, four GTPases, bead flow cytometry, mechanism study, profiling panel (AID 743330)
# Settings: bead-based flow cytometry, fluorescent GTP binding to GTPases
Structure (SMILES),outcome,EC50
CCC1(C)Cc2c(sc(NC(=S)NC(=O)c3ccccc3)c2C(=O)O)CO1 (configuration not stated),inactive,
CC1(C)Cc2c(sc(NC(=S)NC(=O)c3ccc(F)cc3)c2C(=O)O)CO1,,76 nM (active)
